From PubChem BioAssay AID449762 (Southern Research Specialized Biocontainment Screening …, 2010)
The whole screen tested about 330,000 compounds, of which about 1,900 (0.58%) were called active. Inconclusive results (about 4%) are left out. Rule as the data show it: inconclusive = inhibition above about 70% without an active follow-up result; inactive = below that. Not all results are given here. Entries with a potency or affinity are not part of this list.

Test: M. tuberculosis growth inhibition, HTS (AID 449762);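 also: bacterial growth assessed after seven days of incubation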
Settings: M. tuberculosis H37Rv growth inhibition, 7H9 media; at 25 µM; stronger effect = higher value

SMILES	inhibition
O=C(CSc1nnc(-c2c[nH]c3ccccc23)o1)N(Cc1ccccc1)c1ccc(F)cc1	-6.56% (inactive)
Cc1nc(SCc2nc3ccccc3[nH]2)c2oc3ccc(Br)cc3c2n1	18% (inactive)
Cc1ccccc1CN1C(=O)[C@H]2Cc3c([nH]c4ccccc34)C(C)(C)N2C1=O	-6.56% (inactive)
Cc1ccccc1CN1C(=O)[C@@H]2Cc3c([nH]c4ccccc34)C(C)(C)N2C1=O	8.29% (inactive)
C/C=C(\C)C(=O)NCCN1C2=NC[C@H](C)N2C[C@@H]1Cc1ccc(OC)cc1	0.12% (inactive)
COc1ccc(OC)c(-c2cc(C3CCN(c4cc(Cl)nc(N)n4)CC3)[nH]n2)c1	-10.8% (inactive)
CC(=O)c1ccc(N2CCC(c3cc(-c4ccc(Cl)cc4)n[nH]3)CC2)c([N+](=O)[O-])c1	-1.54% (inactive)
Nc1nc(Cl)cc(N2CCC(c3cc(-c4ccc(Cl)cc4)n[nH]3)CC2)n1	4.43% (inactive)
COc1ccc(-c2cc(C3CCN(c4ccc(C(C)=O)cc4[N+](=O)[O-])CC3)[nH]n2)cc1	2.56% (inactive)
Cc1cc(OCC(=O)NCc2ccccn2)c2c(C)c(Cc3ccccc3)c(=O)oc2c1	3.29% (inactive)
O=C(CN(Cc1cccs1)C(=O)CN1C(=O)COc2ccccc21)NCc1ccco1	-10.2% (inactive)
COc1ccc(S(=O)(=O)N2CCN(C(=O)CCNC(=O)c3ccccc3Cl)CC2)cc1	-12.2% (inactive)
COc1cc(OC)nc(Oc2cc(/C=N/O)ccc2OC)n1	6.12% (inactive)
O=C(O)c1ccccc1NS(=O)(=O)c1ccc(NN=Cc2ccc(F)cc2)c([N+](=O)[O-])c1	9.86% (inactive)
OC1(c2ccc(F)cc2)CCN(Cc2nnnn2Cc2cccs2)CC1	5.23% (inactive)
O=C(O)CSc1nnnn1-c1ccc2c(c1)OCCO2	-0.83% (inactive)
CC(C)OC(=O)CSc1nnnn1-c1ccc2c(c1)OCCO2	-0.39% (inactive)
O=C(NCCC1=CCCCC1)C1CCN(S(=O)(=O)c2cccc(C(F)(F)F)c2)CC1	5.79% (inactive)
Nc1nnc(SCCN2C(=O)c3ccccc3C2=O)s1	-1.41% (inactive)
CSc1nsc(SCCN2C(=O)c3ccccc3C2=O)n1	2.52% (inactive)
CCOC(=O)CSc1snnc1C	-6.63% (inactive)
Cc1cc(C)nc(NC(=O)CSc2nn(-c3ccccc3)c(=S)s2)n1	-0.15% (inactive)
CCOC(=O)CSc1nnc(-c2ccccc2)c(=O)[nH]1	-2.8% (inactive)

SMILES	inhibition
CCOC(=O)CSc1nn(C)c(=S)s1	0.33% (inactive)
Cc1ccc(NC(=S)N(CCN(C)C)C(C)c2cccnc2)c(C)c1 (stereo not given)	4.11% (inactive)
COC(=O)c1cc(OC)c(OC)cc1NC(=O)c1c(-c2ccccc2Cl)noc1C	-3.97% (inactive)
Cc1ccc(-c2csc(NC(=O)c3ccccc3Cl)c2C(=O)O)cc1	13.9% (inactive)
CSc1cccc(NC(=O)C2C3C=CC4(O3)C2C(=O)N(CCCN2CCOCC2)C4C(=O)NC2CCCCC2)c1 (stereo not given)	3.36% (inactive)
O=C(c1ccccc1F)N1CCN(S(=O)(=O)c2ccc3ccccc3c2)CC1	7.72% (inactive)
COc1ccc(NS(=O)(=O)c2cc(NC(=O)C3CC3)ccc2N2CCCCC2)cc1	1.69% (inactive)
Cc1ccc2c(c1)c1c3n2CCN(C(=O)CN2CCN(C)CC2)C3CCC1 (stereo not given)	-3.37% (inactive)
CC(=O)N1CCn2c3c(c4cc(C)ccc42)CCCC31 (stereo not given)	4.84% (inactive)
CC(C)CCN1CCN(CC(c2ccccc2)c2ccccc2)CC1CCO (stereo not given)	-4.44% (inactive)
Cc1ccc(Cn2c(=N)c(C(=O)NCc3ccco3)cc3c(=O)n4ccccc4nc32)cc1	4.13% (inactive)
COCCn1c(=N)c(C(=O)NCc2ccco2)cc2c(=O)n3cc(C)ccc3nc21	0.47% (inactive)
COc1ccc(NC(=O)CN2CCN(c3nc(-c4ccc(F)cc4)cs3)CC2)c(OC)c1	8.68% (inactive)
O=[N+]([O-])c1ccc(F)c(N=Cc2ccc(Br)s2)c1	1.92% (inactive)
CCN(CC)C(=O)Oc1ccc2c(=O)c(-c3ccccc3)coc2c1	64.8% (inactive)
COc1ccc(-c2coc3cc(OC(=O)N4CCOCC4)ccc3c2=O)cc1	10.6% (inactive)
CCOc1ccc(N(CC(=O)Nc2cc(C)cc(C)c2)S(C)(=O)=O)cc1	7.61% (inactive)
N#C/C(=C/c1ccccc1[N+](=O)[O-])C(=O)NCc1ccco1	-4.24% (inactive)
CCCCSC1=NN1c1nc(N)nc(C)c1CC	-7.73% (inactive)
CC1CN(C(=S)c2cccc([N+](=O)[O-])c2)CC(C)O1 (stereo not given)	-2.37% (inactive)
CC1CN(C(=O)c2cc([N+](=O)[O-])cc([N+](=O)[O-])c2)CC(C)O1 (stereo not given)	-5.16% (inactive)
Cc1nn(CC(C)C(=O)N2CCN(S(=O)(=O)c3ccc(Cl)cc3)CC2)c(C)c1C (stereo not given)	-2.72% (inactive)
CCCCCCCCc1nc(SC(C)C(=O)O)n[nH]1 (stereo not given)	-1.56% (inactive)

SMILES	inhibition
COc1ccc(C2Nc3ccccc3NC3=C2C(=O)CC(C)(C)C3)c(OC)c1OC (stereo not given)	8.53% (inactive)
COc1ccc(NC(=O)c2ccc([N+](=O)[O-])o2)cc1	6.03% (inactive)
COc1ccc(-c2nnc(NC(=O)CS(=O)(=O)c3ccc(F)cc3)o2)c(OC)c1	7.17% (inactive)
COc1ccc(S(=O)(=O)N(C)CC(=O)NCc2ccco2)cc1Cl	2.22% (inactive)
CCCn1nnc(NC(=O)COc2ccccc2Cl)n1	-5.02% (inactive)
CCCn1nnc(NC(=O)COc2ccc(C3CCCCC3)cc2)n1	-1.63% (inactive)
Cc1cc(C(=O)N(C)CC2CCCN(CCc3ccc(F)cc3)C2)c(C)o1 (stereo not given)	-2.12% (inactive)
N=C1c2ccccc2CN1NC(=O)COc1ccc(Cl)cc1	-8.46% (inactive)
CCc1nn(CCCC(=O)N2CCc3ccccc3C2)c(=O)c2cc3occc3n12	-0.11% (inactive)
Cc1ccc(NC(=O)CSc2cn[nH]n2)cc1	-2.03% (inactive)
CCOc1ccc(-n2c(SCC(=O)Nc3ccc(C(=O)O)cc3)nc3ccccc3c2=O)cc1	1.72% (inactive)
CC(=O)c1ccc(NC(=O)CSc2cn[nH]n2)cc1	4.87% (inactive)
COc1cccc(NC(=O)CSc2nc(O)c(C)c(=O)n2-c2ccc(C)cc2)c1	-11.9% (inactive)
Cc1nnc(NC(=O)CSc2nnc(Cc3cccn3C)n2C)s1	-5.68% (inactive)
Cc1ccc(S(=O)(=O)N(C)C)cc1NC(=O)c1cccnc1Oc1ccccc1	-2.85% (inactive)
O=C(Nc1ccc2c(c1)OCO2)c1cnn2c1NC(c1ccco1)CC2C(F)(F)F (stereo not given)	-5.12% (inactive)
COc1ccc(-c2[nH]ncc2CN(C)Cc2ccccn2)c(OC)c1	4.69% (inactive)
O=C(NCc1ccccn1)c1cc2c(ccc3ccccc32)oc1=O	-2.34% (inactive)
CCOC(=O)c1ccccc1NC(=O)c1cccc2c1C(=O)N(C1CCN(C(=O)OCC)CC1)C2	-3.66% (inactive)
CCOC(=O)N1CCC(N2Cc3cccc(C(=O)Nc4cc(F)ccc4F)c3C2=O)CC1	-1.17% (inactive)
Cc1ccc(C2C3=C(CCCC3=O)N=C3c4ccccc4C(=O)C32)cc1 (stereo not given)	4.41% (inactive)
O=C1CCCC2=C1C(c1ccccc1)C1C(=O)c3ccccc3C1=N2 (stereo not given)	0.55% (inactive)
CCO[C@@H]1OC(C(=O)NCc2ccccc2)=C[C@H](C)[C@H]1CCCO	0.33% (inactive)

SMILES	inhibition
CCOC(=O)CSC1=C(C#N)C(c2ccccc2C)C2=C(CCCC2=O)N1 (stereo not given)	-2.12% (inactive)
CCOC(=O)CSC1=C(C#N)C(C)C2=C(CCCC2=O)N1 (stereo not given)	10.6% (inactive)
Clc1cccc(CN2CCSCC2)c1Cl	5.96% (inactive)
COc1ccc(/C=C/c2c(-c3cccc(C)c3)oc3ccc(N4CCOCC4)cc23)cc1	-2.46% (inactive)
O=C(OCc1ccc(O)cc1)c1c(-c2ccsc2)oc2ccc(N3CCOCC3)cc12	-0.88% (inactive)
COc1ccc(-c2noc(-c3ccco3)n2)cc1OC	-0.61% (inactive)
CCOC(=O)c1cc(-c2ccncc2)nc2c1c(C)nn2-c1ccccn1	0.76% (inactive)
COc1ccc(-c2cc(C(=O)O)c3c(C)nn(-c4ccccn4)c3n2)cc1	10.2% (inactive)
O=C(NC1CCCC1)C(c1ccncc1)N(C(=O)c1csnn1)C1CCCC1 (stereo not given)	3.35% (inactive)
Cc1nnsc1S(=O)(=O)c1ccccc1	-0.59% (inactive)
Nc1nc(-c2ccc(Cl)cc2)c(S(=O)(=O)c2ccccc2)s1	-1.98% (inactive)
COc1ccc(N(CC(=O)NC2CCCC2)S(=O)(=O)c2c(C)[nH]c(=O)[nH]c2=O)cc1	-3.45% (inactive)
Cc1ccc(OCCNC(=O)CNC(=O)c2ccc(C)cc2)cc1	5.29% (inactive)
Cc1cc(CN(C)C(=O)c2cc(COc3ccc(C)c(C)c3)on2)on1	7.13% (inactive)
Cc1ccc(OCc2cc(C(=O)N(C)Cc3nccn3C)no2)cc1C	8.06% (inactive)
Nc1c(C(=O)c2ccc(Cl)cc2)oc2ccccc12	-21.2% (inactive)
Cc1cc(C)c(NC(=O)C(C)(C)C)c(Cl)c1	-1.65% (inactive)
COc1ccc(C(CNC(=O)C(C)(C)Oc2ccc(Cl)cc2)N2CCCCC2)cc1 (stereo not given)	-12.8% (inactive)
COc1ccc(C(CNC(=O)C(C)(C)Oc2ccc(Cl)cc2)N2CCCC2)cc1 (stereo not given)	-9.42% (inactive)
CCN(CC)S(=O)(=O)c1ccc(NC(=O)c2ccc(Cl)nc2)cc1	4% (inactive)
O=C(O)c1ccccc1/C=N/Nc1ccc(S(=O)(=O)N2CCCC2)cc1[N+](=O)[O-]	-1.83% (inactive)
